Compound activity: PubChem BioAssay, National Center for Advancing Translational Sciences (NCATS)
Rows were chosen to be rich in hits. Some 4.2% of all compounds tested hit in one or more screens of this group.
MCF10A rereplic – inducers of DNA re-replication in MCF 10A breast cells; MCF 10A DNA re-replication, Hoechst nuclear intensity, 48 h; Potency, µM (top dose mostly 46.1 µM), for inactives: top-dose activity, positive = re-replication, usual class: activators; 350,000 tested, 2.9% active; note: % of control where 0% means no effect; nearly all actives have a fitted effect of over 50% in size
A-T KAP1 phos – potential ataxia-telangiectasia treatments restoring KAP-1 phosphorylation; Potency, µM (top dose mostly 57.5 µM), without a hit: top-dose activation, actives largely listed as activators; F2112 A-T fibroblasts, KAP-1 phosphorylation AlphaLISA; neocarzinostatin DNA damage 30 min before lysis; 320,000 tested, 0.19% active; note: % of control where 0% means no effect; nearly all actives have a fitted effect of over 45% in size
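ATM-like activity read as KAP-1 phosphorylation via AlphaLISA donor/acceptor antibody pairs after lysis and 6 hr at 25C. Cells were ATM-null patient fibroblasts (F2112, hTERT), dosed 60 min, then exposed to the DSB inducer NCS for 30 min.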
SW480 rerep – DNA re-replication induction in SW480 cells. 340,000 tested, 1.8% active. Potency, µM (doses to about 46.1 µM), for the others: top-dose re-replication activation, most hits filed as activators. SW480 DNA re-replication, Hoechst DNA content imaging, 48 h; note: % of control where 0% means no effect; nearly all actives have a fitted effect of over 55% in size
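Readout is total intensity of Hoechst-stained nuclei, excited at 405 nm and collected at 500-530 nm. Compound treatment lasted 48 hr at 37 C in 5% CO2 before staining.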
Mito fusion yeast – blocks mitochondrial division or promotes mitochondrial fusion; S. cerevisiae fusion-defective mutant growth rescue, CellTiterGlo 48 h; Potency, µM (series often up to 46.1 µM), for the others: at the top dose growth rescue (activation), actives largely listed as activators; 320,000 tested, 0.23% active; AID 485298; note: % of control where 0% means no effect; nearly all actives have a fitted effect of over 45% in size
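Temperature-sensitive fusion-defective S. cerevisiae (e.g. fzo1-1, mgm1-5) were grown with compound in YPEG medium (3% ethanol, 3% glycerol) for 48 hours at 37C. Growth rescue was measured as viability by CellTiterGlo luminescence after 10 minutes at ambient.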
a7 integrin act – integrin-mediated muscular dystrophy alleviation activation | alpha7betagal myoblasts, beta-gal FDG fluorescence, 48 h | Potency, µM (doses to about 38.3 µM), for inactives: top-dose activation, most hits filed as activators | 350,000 tested, 0.064% active;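 note: 100% = response of the positive control SU9516; nearly all actives have a fitted effect of over 60% in size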
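alpha7betagal+/- myoblasts (passage 13, 250/well) treated 48 h at 37C with compounds at 1:260 dilution of DMSO stock. Lysed, then beta-galactosidase activity read as FDG fluorescence (ex 480/em 540) after 30 min, with pre-read for autofluorescence.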
Numbers without * were called inactive; ? = inconclusive; / = not tested or not shown. Calls come from the whole dose curve; as a rule, active = well fitted activation curve with a large enough effect; inconclusive = small, poorly fitted or top-dose-only effect; inactive = no such curve, though single readings can be large or run the other way. Potency is the fitted concentration of half-maximal effect.

SMILES	MCF10A rereplic	A-T KAP1 phos	SW480 rerep	Mito fusion yeast	a7 integrin act
CN(C)CCCNC1=CC(=O)CC(c2ccccc2)C1 (stereo not given)	-6%	2%	-9%	-6%	?
O=C(NCc1ccccc1)c1cccc(NC(=O)C2CC2)c1	?	/	-9%	/	6%
CCN1CCN(c2cc(=O)n(Cc3ccc(F)cc3)c(=O)[nH]2)CC1	3%	4%	-9%	-3%	-19%
CCC(CC)c1nn2c(N)c(/C=C3\C=Nc4ccccc43)c(=O)nc2s1	3.3µM*	-2%	?	0%	18%
O=c1cc(NS(=O)(=O)c2ccccc2)nc(SCc2c(Cl)cccc2Cl)[nH]1	-3%	-1%	-4%	?	9%
CCN1C[C@@H]2[C@@H]3C(=O)N(Cc4ccccc4)C(=O)[C@@H]3[C@](C)(C1=O)N2C(=O)c1ccc(F)cc1	-1%	/	?	/	-6%
Cc1cc(N/N=C/c2ccc(N(C)C)cc2)c2ccccc2n1	?	1%	?	-7%	6%
CN=c1scc(-c2cccs2)n1/N=C/c1ccccc1O	15µM*	20%	11%	18%	-24%
C(=C\c1ccc2ccccc2n1)/c1ccccc1	12%	3%	?	3%	-43%
O=C(NN=C1C2CC3CC(C2)CC1C3)c1ccccc1O	18%	-2%	21µM*	0%	?
C=CCNC(=O)c1ccc(CN(c2ccc(OCC)cc2)S(=O)(=O)c2ccc(C)cc2)cc1	26µM*	0%	?	-15%	-20%
CCN(c1ccccc1)S(=O)(=O)c1ccc(OC)c(NC(=O)CNC)c1	8.2µM*	-2%	29%	1%	5%
CCCc1ccc2oc(C(=O)NCCN3CCCC(O)C3)c(C)c2c1 (stereo not given)	?	15%	23µM*	-2%	-56%
Cc1ccc(Sc2ccc(NC(=O)CCl)cc2)cc1C	?	-8%	?	14µM*	-54%
CS(=O)(=O)c1nsc2nc(=O)c(/C=C3\C=Nc4ccccc43)c(N)n12	3%	-3%	0%	29%	-20%
CNC(=O)COC(=O)/C=C/c1c(C)nn(-c2ccccc2)c1C	-1%	0%	-4%	-1%	37%
O=C(CCC1CCCCC1=O)c1ccccc1 (stereo not given)	1%	0%	2%	-1%	-9%
N=c1c(C(=O)NCc2ccco2)cc2c(=O)n3ccccc3nc2n1Cc1ccccc1	18µM*	1%	15µM*	7%	-52%
S=C(NCc1ccccn1)NN=Cc1ccccn1	11%	/	13%	/	-32%
CN1CCc2c(C#N)c(N3CCCCC3)nc(NCc3ccccc3)c2C1	18µM*	15%	?	-27%	-54%
Cc1ccc(S(=O)(=O)Nc2cccc(-c3ccc4nncn4n3)c2)cc1	4.1µM*	13%	2.6µM*	-3%	-4%
O=C(NNC(=S)Nc1ccccc1)c1cccc(Br)c1	20%	/	-2%	6%	9%
COc1ccc(CNC(=O)COC(=O)c2ccc(S(=O)(=O)N3CCCCC3)cc2)cc1	-5%	6%	-11%	/	29%
CCOCCCNC(=O)/C(C#N)=C/c1ccc(-c2ccc(S(=O)(=O)N3CCOCC3)cc2)o1	?	-9%	?	21%	-10%
CN(CC(=O)NC(=O)NC1CCCCC1)CC(=O)Nc1ccccc1C(F)(F)F	/	/	/	/	3%
COc1cc(C#Cc2c(C=O)n(C)c3ccccc23)cc(OC)c1	5.8µM*	?	8.2µM*	-12%	14%
COCCOC(=O)c1[nH]c2c(c1C)C(=O)CC(c1ccccc1)C2 (stereo not given)	5.8µM*	-7%	7.3µM*	0%	-34%
N#Cc1c(NCCCO)nc(NCc2ccccc2)c2c1CCN(Cc1ccccc1)C2	?	2%	7%	-3%	-13%
COCC(C)NC(=O)CCS(=O)(=O)c1nc(-c2ccc(OC)cc2)cc(C(F)(F)F)n1 (stereo not given)	3.7µM*	4%	9%	6%	-46%
NC1=C(Br)C(=O)c2ncccc2C1=O	0.52µM*	/	8.2µM*	/	-55%
